The target of test [1] is Glucocorticoid receptor (Homo sapiens) (UniProt P04150). Kind of test: GR-GFP Redistribution (AID 450;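 active = compounds whose dose series gives a full or clear partial fitted curve of increased nuclear translocation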; also: potency is read from the fitted curve at half-maximal effect). The settings on record: U2OS GR-GFP nuclear translocation, laser cytometry, 2 h.
Test [2] shares this target. Kind of test: GR-EFC Redistribution (AID 451; calls by dose curve; also: potency is read from the fitted curve at half-maximal effect). The settings on record: CHO-K1 GR-EFC translocation, beta-gal luminescence, 2 h. In outline: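 CHO-K1 cells stably expressing nuclear-localized β-gal enzyme acceptor and GR fused C-terminally to the enzyme donor fragment; ligand-driven nuclear translocation restores β-gal by complementation. Compounds titrated up to 46 uM final, 2 h at 37 °C; luminescence read.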

Test [3] addresses Mitogen-activated protein kinase 10 (Mus musculus) (UniProt Q61831). Kind of test: JNK3 AlphaScreen Assay (AID 530).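 Also: kinase came from lysate of stimulated human HepG2 cells.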 Also: potency is read from the fitted curve at half-maximal effect.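 As to activity change, negative = inhibition: signal reports phosphorylation of biotinylated GST-cJun 1-79 at Ser73 with 10 µM ATP; % is scaled to controls: 0 for no effect and ±100 for the full control effect.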 Put shortly: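 Biotinylated GST-cJun(1-79) served as substrate for JNK3 in HepG2 lysates stimulated with IL-1beta and TNF-alpha. ATP was 10 uM final, pH 7.6. Ser73 phosphorylation was quantified by AlphaScreen (680 nm excitation).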
Test [4] concerns the target 3',5'-cyclic-AMP phosphodiesterase 4B (Homo sapiens) (UniProt Q07343). Kind of test: qHTS Assay for Inhibitors of PDE-IV (AID 607; active = well fitted activation curve with a large enough effect in the main read-out, with a control signal flat, not every such curve was filed as active; also: % of control where 0% means no effect). Put shortly: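 Cell-based read-out of cAMP via a modified cyclic nucleotide-gated channel and membrane potential dye (535/590 nm) in HEK293 cells expressing PDE4 endogenously. Compounds tested up to 22.9 uM final; 100 uM RO 20-1724 reference.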
In general terms: qHTS replaces the single test concentration by a dilution series.

A short description of test [5]: qHTS Assay for Lipid Storage Modulators (AID 1519; calls by dose curve). The settings on record: Drosophila S3 cells, BODIPY lipid droplet/cell ratio, laser cytometry, cells loaded with oleic acid. Put shortly: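 Cells seeded at 5,000 per well were treated with compounds over a concentration series and loaded with oleic acid (400 uM, as added). Lipid droplet fluorescence (488 nm excitation, 500-530 nm channel) was read by laser-scanning cytometry and normalized to 20 uM Triacsin C.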

Test [6] concerns the target DNA dC->dU-editing enzyme APOBEC-3G (Homo sapiens) (UniProt Q9HC16). Put plainly: qHTS for inhibitors of Vif-A3G interactions: Validation (AID 588379; active = well fitted curve in the direction sought with a large enough effect; an effect the other way counts as inactive or inconclusive; also: 0% is about no effect). Put shortly: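 Yellow fluorescence (Ex 488, Em 500-530) of Vif-coexpressing HeLa A3G-eYFP cells, scanned by Acumen cytometer, reports blocked A3G degradation. Cells plated at 700/well overnight at 37 deg C before compound addition, then a further overnight compound incubation at 37 deg C.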

Test [7] deals with Zika virus NS2B-NS3 protease. Put plainly: Primary screen GU AMC qHTS for Zika virus inhibitors (AID 1347154; active = well fitted curve in the direction sought with a large enough effect; an effect the other way counts as inactive or inconclusive;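 also: 0% = no-inhibitor control and -100% = no-enzyme control; nearly all actives have a fitted effect of over 70% in size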). Put shortly:
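Unlinked Zika NS2B hydrophilic domain/NS3 protease domain noncovalent complex (25 nM final) in 10 mM Tris-HCl pH 8.0, 0.01% Tween 20, with AMC peptide substrate. Fluorescence (ex 340, em 450 nm) change over 15 min, room temperature; percent inhibition fitted to 4-parameter Hill equation.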

The target of test [8] is Cytochrome P450 1A2 (Homo sapiens) (UniProt P05177). Kind of test: p450-cyp1a2 (AID 410; calls by dose curve; also: potency is read from the fitted curve at half-maximal effect). In outline: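 20nM CYP1A2, 100uM Luciferin-ME (=Km), 100mM KPO4; cpd 10 min RT; +NADPH regen, 60 min RT; stop/detect 20 min; luminescence. Normalized to furafylline 57 uM = full inhibition.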
Sequence of Cytochrome P450 1A2 (Homo sapiens) (P05177 whole entry, looked up): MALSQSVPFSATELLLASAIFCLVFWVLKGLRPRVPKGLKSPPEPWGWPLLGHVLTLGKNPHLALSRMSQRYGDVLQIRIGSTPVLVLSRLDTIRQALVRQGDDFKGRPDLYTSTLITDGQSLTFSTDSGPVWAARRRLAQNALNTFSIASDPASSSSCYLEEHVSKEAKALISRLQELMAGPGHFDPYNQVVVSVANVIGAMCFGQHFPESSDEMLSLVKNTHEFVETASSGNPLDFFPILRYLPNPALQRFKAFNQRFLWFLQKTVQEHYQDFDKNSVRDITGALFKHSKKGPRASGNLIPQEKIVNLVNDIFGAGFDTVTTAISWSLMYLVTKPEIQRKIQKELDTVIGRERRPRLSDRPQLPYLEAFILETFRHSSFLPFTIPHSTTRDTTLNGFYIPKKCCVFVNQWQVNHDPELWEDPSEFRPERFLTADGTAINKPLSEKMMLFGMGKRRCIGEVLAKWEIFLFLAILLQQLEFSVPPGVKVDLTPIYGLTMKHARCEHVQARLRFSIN
Test [9] can be described thus: AP1 Signaling Pathway (AID 357).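 Also: ME-180 reporter cells stimulated with EGF at its EC50 level; % is scaled to controls: 0 for no effect and ±100 for the full control effect.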 The settings on record: ME-180 AP-1-bla reporter, EGF-induced, beta-lactamase ratio, 5 h. Put shortly:
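AP-1-bla ME-180 cells, Opti-MEM + 0.5% dialyzed FBS, plated overnight 37 °C. Cpd titration + EC50 EGF, 5 h 37 °C. CCF4 2.5 h RT; ex 405, em 460/530 ratio → %activity, AC50.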

Test [10] is described as follows: NFAT Signaling Pathway (AID 444).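 Also: carbachol stimulus at about its EC50 of 1 µM final; % is scaled to controls: 0 for no effect and ±100 for the full control effect.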 The settings on record: Jurkat NFAT-bla M1, carbachol, beta-lactamase ratio, 5 h. In outline: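 Jurkat cells carrying an NFAT-driven β-lactamase reporter and co-transfected muscarinic M1 receptor were treated with compound plus carbachol (1 uM final, an EC50 level) for 5 h at 37 °C. CCF4 loading followed for 1 h at RT; 460/530 nm ratio gave %activity.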

Test [11] is described as follows: Stat Signaling Pathway (AID 446).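 Also: ME-180 cervical cancer cells given 40 pM IL-6 alongside compound; SIE-controlled beta-lactamase reporter measured as 460/530 nm FRET emission ratio; % is scaled to controls: 0 for no effect and ±100 for the full control effect.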 The settings on record: ME-180 (cervical carcinoma) SIE beta-lactamase reporter, IL-6 stimulated, 5 h. In outline:
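FRET read-out (405 nm excitation, 460/530 nm emission) of a beta-lactamase reporter under a STAT-inducible element in ME-180 cervical carcinoma cells. Cells with compound receive 40 pM IL-6 for 5 h. Values are normalised to AC90 stimulation and AC90 JAK-inhibitor controls.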

Test [12] deals with Ubiquitin carboxyl-terminal hydrolase 1 (Homo sapiens) (UniProt O94782). Put plainly: Inhibitors of USP1/UAF1: Pilot qHTS (AID 504865; active = well fitted curve in the direction sought with a large enough effect; an effect the other way counts as inactive or inconclusive;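 also: rhodamine fluorescence freed from ubiquitin-rhodamine substrate followed over time; top concentration of the series differs between compounds; % is scaled to controls: 0 for no effect and ±100 for the full control effect; nearly all actives have a fitted effect of over 35% in size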). Put shortly: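 Deubiquitinase activity followed as kinetic rhodamine fluorescence release from 150 nM Ub-Rho. 1 nM USP1/UAF1 with compound, after 15 min room-temperature preincubation, in HEPES pH 7.8 buffer containing TCEP, EDTA, BSA and Tween-20.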
Sequence of Ubiquitin carboxyl-terminal hydrolase 1 (Homo sapiens) (O94782 whole entry, looked up): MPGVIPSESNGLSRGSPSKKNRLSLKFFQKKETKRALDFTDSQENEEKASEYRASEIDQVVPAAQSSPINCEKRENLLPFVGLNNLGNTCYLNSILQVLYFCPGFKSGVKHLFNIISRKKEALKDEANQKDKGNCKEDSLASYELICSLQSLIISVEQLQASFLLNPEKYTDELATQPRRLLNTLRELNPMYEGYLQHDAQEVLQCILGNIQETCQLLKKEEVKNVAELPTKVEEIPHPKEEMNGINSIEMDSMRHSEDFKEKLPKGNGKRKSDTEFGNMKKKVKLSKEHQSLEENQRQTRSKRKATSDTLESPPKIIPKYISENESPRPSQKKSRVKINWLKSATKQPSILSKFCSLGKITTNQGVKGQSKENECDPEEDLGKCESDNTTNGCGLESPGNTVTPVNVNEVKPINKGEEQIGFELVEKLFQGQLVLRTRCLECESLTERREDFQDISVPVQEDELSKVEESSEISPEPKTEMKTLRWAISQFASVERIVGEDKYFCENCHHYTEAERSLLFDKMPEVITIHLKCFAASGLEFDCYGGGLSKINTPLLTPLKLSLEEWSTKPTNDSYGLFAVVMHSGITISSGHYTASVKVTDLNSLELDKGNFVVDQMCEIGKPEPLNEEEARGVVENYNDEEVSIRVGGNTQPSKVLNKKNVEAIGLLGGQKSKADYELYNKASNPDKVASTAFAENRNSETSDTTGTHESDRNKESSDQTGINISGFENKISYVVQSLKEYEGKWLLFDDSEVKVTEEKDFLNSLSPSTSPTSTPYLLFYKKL

The target of test [13] is Guanine nucleotide-binding protein G(i) subunit alpha-1 (Homo sapiens) (UniProt P63096). Put plainly: qHTS Assay for Inhibitors of RGS12 GoLoco Motif Activity (Green Fluorophore) (AID 879; active = well fitted curve in the direction sought with a large enough effect; an effect the other way counts as inactive or inconclusive;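 also: 0% = labeled peptide with Gαi1 and full inhibition = labeled peptide alone without protein; negative values mean loss of peptide binding seen as reduced polarization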). In outline:
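A drop in FITC polarization marked displacement of the FITC-tagged RGS12 GoLoco peptide (10 nM) from Gαi1 (50 nM). Compounds were incubated 10 min at room temperature in Tris pH 7.5 buffer containing 150 mM NaCl, 0.1 mM GDP and 0.05% NP40; unlabeled peptide titration served as control.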

The target in test [14] is Pyruvate kinase (Leishmania mexicana) (UniProt Q27686). Put plainly: qHTS Validation Assay for Inhibitors of Leishmania Mexicana Pyruvate Kinase (AID 945; active = well fitted curve in the direction sought with a large enough effect; an effect the other way counts as inactive or inconclusive;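 also: 0% = DMSO only neutral control wells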). Put shortly:
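Mutant LmPYK (E451W), 0.2 nM, plus 0.5 mM PEP and 0.1 mM ADP in 50 mM imidazole pH 7.2 containing 0.01% Tween 20 and 0.05% BSA. Incubated 1 h at room temperature; luminescence via PKLight, normalized to DMSO.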

The target in test [15] is Cytochrome P450 2C9 (Homo sapiens) (UniProt P11712). Put plainly: qHTS Assay for Inhibitors and Substrates of Cytochrome P450 2C9 (AID 883; active = well fitted curve in the direction sought with a large enough effect; an effect the other way counts as inactive or inconclusive; also: % is scaled to controls: 0 for no effect and ±100 for the full control effect; nearly all actives have a fitted effect of over 60% in size). Put shortly: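 A luminogenic readout tracked human CYP2C9 (10nM) converting deoxyluciferin (100uM, at KM) in 25mM KPO4 during 60 min at 37C with regenerated NADPH. Values normalized to 57uM sulphaphenazole as complete inhibition.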

Test [16] has as its target Cytochrome P450 3A4 (Homo sapiens) (UniProt P08684). Put plainly: qHTS Assay for Activators of Cytochrome P450 3A4 (AID 885; active = well fitted curve in the direction sought with a large enough effect; an effect the other way counts as inactive or inconclusive; also: nearly all actives have a fitted effect of over 65% in size). Put shortly:
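Luminescent readout of luciferin formed from 25 uM Luciferin-PPXE (KM level) by 20 nM CYP3A4 in 200 mM KPO4, with 60 min NADPH-driven reaction at room temperature after 10 min compound exposure. Ketoconazole (57 uM) defined 100% inhibition.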

Test [17] has as its target Cytochrome P450 2D6 (Homo sapiens) (UniProt P10635). Put plainly: qHTS Assay for Inhibitors and Substrates of Cytochrome P450 2D6 (AID 891; active = well fitted curve in the direction sought with a large enough effect; an effect the other way counts as inactive or inconclusive; also: potency is read from the fitted curve at half-maximal effect; nearly all actives have a fitted effect of over 60% in size). In outline: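 Luminescent read-out of luciferin formed by 5 nM human CYP2D6 demethylating 30 uM Luciferin-ME EGE (Km level) over 60 min at room temperature after NADPH regeneration addition. Data normalized to full inhibition by 1.43 uM quinidine.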

The target of test [18] is Cytochrome P450 2C19 (Homo sapiens) (UniProt P33261). Put plainly: qHTS Assay for Inhibitors and Substrates of Cytochrome P450 2C19 (AID 899; active = well fitted curve in the direction sought with a large enough effect; an effect the other way counts as inactive or inconclusive; also: potency is read from the fitted curve at half-maximal effect; nearly all actives have a fitted effect of over 60% in size). Put shortly: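 NADPH-dependent conversion of Luciferin-H EGE (10uM, at KM) by 5nM enzyme in 50mM KPO4, 60 min at 37C following 10 min compound preincubation. Stopped with luciferin detection buffer; luminescence read after 20 min.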

Setting [19] is: measured here: cell count channel max response.
Setting [20] is: measured here: lipid channel max response.

Values joined by “and” are separate entries in the source; they are usually repeats but may differ in a detail not shown here. Equal entries are not always repeated. Records with an inconclusive call do not appear. The source holds several records for some structures; these can differ, active in one and inactive in another. Active and inactive are the calls of the source. Unless noted, calls follow the shape of the dose curve; as a rule, active = well fitted curve in either direction with a large enough effect (not every such curve was filed as active); inconclusive = small, poorly fitted or top-dose-only effect, or another doubt; inactive = flat fitted curve, though single readings scatter.

Sequence of 3',5'-cyclic-AMP phosphodiesterase 4B (Homo sapiens) (Q07343 whole entry, looked up): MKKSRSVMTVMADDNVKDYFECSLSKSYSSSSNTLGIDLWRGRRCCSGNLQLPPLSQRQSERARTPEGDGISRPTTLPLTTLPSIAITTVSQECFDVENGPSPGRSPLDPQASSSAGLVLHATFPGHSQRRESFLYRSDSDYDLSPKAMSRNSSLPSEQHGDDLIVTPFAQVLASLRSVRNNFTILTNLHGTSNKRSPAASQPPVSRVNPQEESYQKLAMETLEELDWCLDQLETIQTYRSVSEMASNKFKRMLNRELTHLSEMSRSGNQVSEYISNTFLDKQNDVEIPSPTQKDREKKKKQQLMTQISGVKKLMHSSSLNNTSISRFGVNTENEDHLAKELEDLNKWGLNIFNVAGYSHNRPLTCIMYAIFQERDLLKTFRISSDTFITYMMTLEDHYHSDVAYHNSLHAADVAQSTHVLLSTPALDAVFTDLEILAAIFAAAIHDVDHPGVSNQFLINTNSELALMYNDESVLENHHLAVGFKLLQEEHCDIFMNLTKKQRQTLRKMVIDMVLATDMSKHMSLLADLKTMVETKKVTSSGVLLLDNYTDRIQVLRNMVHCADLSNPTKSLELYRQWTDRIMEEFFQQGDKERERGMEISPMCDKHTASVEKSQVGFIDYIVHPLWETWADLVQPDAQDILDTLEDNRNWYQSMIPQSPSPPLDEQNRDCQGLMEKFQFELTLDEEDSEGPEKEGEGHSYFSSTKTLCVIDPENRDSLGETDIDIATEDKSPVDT
Sequence of DNA dC->dU-editing enzyme APOBEC-3G (Homo sapiens) (Q9HC16 whole entry, looked up): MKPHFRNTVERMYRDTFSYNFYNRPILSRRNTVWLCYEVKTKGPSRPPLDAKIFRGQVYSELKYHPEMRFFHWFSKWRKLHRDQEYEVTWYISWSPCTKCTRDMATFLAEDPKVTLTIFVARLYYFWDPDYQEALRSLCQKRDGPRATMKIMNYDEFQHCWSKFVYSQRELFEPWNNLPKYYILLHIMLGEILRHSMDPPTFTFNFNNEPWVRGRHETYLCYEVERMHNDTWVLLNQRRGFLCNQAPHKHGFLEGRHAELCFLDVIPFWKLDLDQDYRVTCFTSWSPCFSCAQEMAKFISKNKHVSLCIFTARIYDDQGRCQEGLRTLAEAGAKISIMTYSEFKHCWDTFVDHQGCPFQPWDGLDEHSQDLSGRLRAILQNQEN
Sequence of Cytochrome P450 2D6 (Homo sapiens) (P10635 whole entry, looked up): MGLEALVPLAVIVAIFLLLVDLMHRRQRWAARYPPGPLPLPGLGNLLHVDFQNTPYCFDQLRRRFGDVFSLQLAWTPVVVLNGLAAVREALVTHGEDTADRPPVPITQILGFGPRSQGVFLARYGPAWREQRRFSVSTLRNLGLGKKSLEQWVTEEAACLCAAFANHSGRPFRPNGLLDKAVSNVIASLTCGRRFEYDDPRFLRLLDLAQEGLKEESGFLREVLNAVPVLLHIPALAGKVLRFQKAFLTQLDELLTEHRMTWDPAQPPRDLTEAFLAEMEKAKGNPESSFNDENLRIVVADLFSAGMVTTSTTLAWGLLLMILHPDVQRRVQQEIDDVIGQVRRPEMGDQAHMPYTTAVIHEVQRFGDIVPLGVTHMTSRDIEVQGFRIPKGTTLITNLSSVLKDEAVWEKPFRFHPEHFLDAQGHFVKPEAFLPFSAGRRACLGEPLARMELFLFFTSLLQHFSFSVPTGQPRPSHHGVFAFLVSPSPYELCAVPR
Sequence of Glucocorticoid receptor (Homo sapiens) (P04150 whole entry, looked up, the tested form may be a part): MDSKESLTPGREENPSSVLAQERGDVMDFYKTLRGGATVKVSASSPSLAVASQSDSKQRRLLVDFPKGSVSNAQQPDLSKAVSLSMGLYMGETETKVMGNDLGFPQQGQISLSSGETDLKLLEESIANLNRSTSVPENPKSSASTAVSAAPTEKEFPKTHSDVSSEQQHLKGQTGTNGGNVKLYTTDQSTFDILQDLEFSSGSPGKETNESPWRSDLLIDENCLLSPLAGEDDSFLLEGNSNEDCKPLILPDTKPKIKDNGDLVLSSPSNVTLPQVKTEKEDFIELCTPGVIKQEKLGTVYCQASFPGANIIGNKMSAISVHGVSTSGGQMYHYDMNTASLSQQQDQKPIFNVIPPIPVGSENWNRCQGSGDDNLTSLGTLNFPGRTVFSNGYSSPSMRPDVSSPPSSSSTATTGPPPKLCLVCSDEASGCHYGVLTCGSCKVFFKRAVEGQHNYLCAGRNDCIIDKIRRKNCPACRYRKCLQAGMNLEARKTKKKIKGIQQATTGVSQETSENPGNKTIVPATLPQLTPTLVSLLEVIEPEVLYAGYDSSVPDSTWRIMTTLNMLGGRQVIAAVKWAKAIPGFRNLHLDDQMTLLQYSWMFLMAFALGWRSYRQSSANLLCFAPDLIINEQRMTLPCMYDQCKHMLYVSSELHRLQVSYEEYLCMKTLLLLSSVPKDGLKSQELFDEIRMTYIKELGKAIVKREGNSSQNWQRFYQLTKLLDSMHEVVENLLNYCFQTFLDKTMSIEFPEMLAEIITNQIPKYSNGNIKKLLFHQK
Sequence of Pyruvate kinase (Leishmania mexicana) (Q27686 2-499 E452W): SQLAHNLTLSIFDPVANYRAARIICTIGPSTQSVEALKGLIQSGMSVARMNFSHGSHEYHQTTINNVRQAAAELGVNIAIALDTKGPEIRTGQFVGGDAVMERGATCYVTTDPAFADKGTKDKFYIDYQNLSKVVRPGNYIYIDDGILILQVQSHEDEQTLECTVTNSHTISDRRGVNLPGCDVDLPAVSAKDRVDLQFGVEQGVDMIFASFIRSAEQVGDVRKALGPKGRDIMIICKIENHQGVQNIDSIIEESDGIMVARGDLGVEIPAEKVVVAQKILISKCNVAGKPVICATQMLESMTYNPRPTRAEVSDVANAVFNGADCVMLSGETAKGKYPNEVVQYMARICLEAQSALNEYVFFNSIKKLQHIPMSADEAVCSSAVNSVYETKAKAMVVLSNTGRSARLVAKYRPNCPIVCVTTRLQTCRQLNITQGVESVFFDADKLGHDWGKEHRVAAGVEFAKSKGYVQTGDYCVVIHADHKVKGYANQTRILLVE
Sequence of Guanine nucleotide-binding protein G(i) subunit alpha-1 (Homo sapiens) (P63096 whole entry, looked up): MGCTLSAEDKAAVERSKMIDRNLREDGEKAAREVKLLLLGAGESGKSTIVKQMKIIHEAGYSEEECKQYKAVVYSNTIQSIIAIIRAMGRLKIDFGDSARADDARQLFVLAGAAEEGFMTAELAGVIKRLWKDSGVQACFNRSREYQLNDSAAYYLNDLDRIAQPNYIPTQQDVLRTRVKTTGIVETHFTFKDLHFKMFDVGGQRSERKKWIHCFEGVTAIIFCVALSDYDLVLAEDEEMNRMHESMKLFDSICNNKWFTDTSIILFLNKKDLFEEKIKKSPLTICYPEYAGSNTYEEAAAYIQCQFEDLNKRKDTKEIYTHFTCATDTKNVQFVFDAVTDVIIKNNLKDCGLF

As for `CCNCCCNCCCCNCCCNCC`, the Potency in [1] and in test [2] was > 46 µM (inactive) each time. Further, the Potency entry in [3], in [4], in test [6] and in test [7] was “inactive” each time. In addition, the activity change, negative = inhibition in test [5] (at 57.5 µM (top of the series)) was 2.21% (inactive). Besides, the max response in test [5] (setting [19]) was 15.1%; in test [5] (setting [20]) it was 18.1%.
Regarding `N#C/C(=C\c1ccc(O)c(O)c1)C(N)=O`, the values for the Potency in test [8], in [1] and in test [2] were 39.8 µM (active), > 46 µM (inactive) and > 46 µM (inactive), respectively. Also, the Potency entry in test [4], in test [6] and in test [7] was “inactive” each time. Besides, in [5] (at 57.5 µM (top of the series)), the activity change, negative = inhibition is -11.6% (inactive). Besides, the max response in test [5] (setting [19]) was determined as 26.3%; in [5] (setting [20]), 9.4%.
Consider `CC(C)NC[C@@H](O)COc1cccc2[nH]ccc12`, for which the activity change, negative = inhibition in test [9] (at 17.2 µM (top of the series)) was 5.19% (inactive); in [9] (at 38 µM (top of the series)), 17% (inactive) and 4.44% (inactive); in test [10] (at 17.2 µM (top of the series)) it was 4% (inactive); in test [10] (at 38 µM (top of the series)), 1.65% (inactive) and 1.97% (inactive); in test [5] (at 25.7 µM (top of the series)), 0.0529% (inactive); in [5] (at 57.5 µM (top of the series)) it was 6.23% (inactive). The activity, negative = inhibition is 19% (inactive) in test [11] (at 17.2 µM (top of the series)); 12.1% (inactive) and 12.9% (inactive) in test [11] (at 38 µM (top of the series)). The Potency is > 46 µM (inactive) and > 20.6 µM (inactive) in [1]; > 46 µM (inactive) and > 20.6 µM (inactive) in [2]. The Potency entry in test [3], in test [4], in test [12], in test [6] and in [7] was “inactive” each time. Further, the max response is -7.16% and 6.39% in test [5] (setting [19]); -7.67% and 11.8% in [5] (setting [20]).
For the compound `CC(C)(C)NC[C@H](O)c1ccc(O)c(CO)c1`, the activity change, negative = inhibition in test [9] (at 17.2 µM (top of the series)) is -9.06% (inactive); in [9] (at 38 µM (top of the series)) it was -4.2% (inactive) and -6.86% (inactive); in [10] (at 17.2 µM (top of the series)), -10.8% (inactive); in test [10] (at 38 µM (top of the series)), 0.545% (inactive) and 8.74% (inactive); in test [5] (at 25.7 µM (top of the series)), -2.46% (inactive); in [5] (at 57.5 µM (top of the series)), 3.61% (inactive). For the same compound, the activity, negative = inhibition in test [11] (at 17.2 µM (top of the series)) is 16.1% (inactive); in [11] (at 38 µM (top of the series)), -5.91% (inactive) and -0.604% (inactive). For the same compound, the Potency in test [1] was > 46 µM (inactive) and > 20.6 µM (inactive); in test [2], > 46 µM (inactive) and > 20.6 µM (inactive). Besides, the Potency entry in [3], in test [4], in test [14], in test [12], in [6] and in [7] was “inactive” in each case. Further, in test [13], the call was inactive. In addition, the max response in test [5] (setting [19]) is -16.6%; in test [5] (setting [20]) it was -19.3% and -13%.
On to `CO[C@@]12C[C@@H](COC(=O)c3cncc(Br)c3)CN(C)[C@H]1Cc1cn(C)c3cccc2c13`, for which the activity change, negative = inhibition is -12% (inactive) in test [9] (at 17.2 µM (top of the series)) and -0.393% (inactive) in test [5] (at 25.7 µM (top of the series)). Also, the Potency in test [8] was 5.01 µM (active) and 15.8 µM (active) and 39.8 µM (active); in test [1], > 20.6 µM (inactive) and > 46 µM (inactive); in test [2], > 20.6 µM (inactive) and > 46 µM (inactive); in test [3], “inactive and 3.16 µM (active)”; in [17] it was 39.8 nM (active) and 2.5 nM (active) and 20 nM (active); in test [18], 6.31 µM (active). Further, the activity, negative = inhibition in [11] (at 17.2 µM (top of the series)) was -10.5% (inactive). Moreover, the Potency result in [15], in test [16], in [6] and in test [7] was “inactive” each time. Moreover, the max response in test [5] (setting [19]) was -7.54%; in test [5] (setting [20]), -4.61%.

The record behind these values is PubChem BioAssay (NCATS).
